Screening data from PubChem.
AID923: qHTS Assay for Allosteric/Competitive Inhibitors of Caspase-1: Spectroscopic Profiling in AFC Spectral Region. 1.1% of 75,000 active. compound fluorescence, AFC spectral region (405/520 nm). Potency, µM (doses to about 57.5 µM), without a hit: top-dose fluorescence increase, hits mostly activators; further: potency means the concentration at half of the fitted maximal effect; 0% is about no effect
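Compound autofluorescence profiled at 405 nm ex/520 nm em during kinetic caspase 1 run (50 nM enzyme, 5 uM Ac-WEHD-AFC, HEPES pH 7.5, 10 mM DTT). Titration up to 57 uM; baseline from regression intercept, normalized to AFC standard curve.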
A350 autofl: compound fluoresces in the Alexa 350 spectral region; max dye-equivalent concentration, M; 11% of 59,000 active; Compound autofluorescence, 340/450 nm, Alexa 350 dye-equivalents; hits give high values; in the data active means max dye-equivalent concentration above about 10 nM; inconclusive means mostly about 1.1 nM to 9.6 nM
CRE Fsk mod: alters forskolin-stimulated CRE reporter signaling in CHO cells; 2.5% of 71,000 active; AID 662; CHO CRE-bla reporter (cAMP response element driving beta-lactamase), forskolin EC10, beta-lactamase ratio; Potency, µM (series often up to 38.2 µM), for inactives: at the highest dose activity change, negative = inhibition, usual class: activators; active means well fitted activation curve with a large enough effect in the signal ratio, with a control signal flat, not every such curve was filed as active; inconclusive means small, poorly fitted or top-dose-only effect, or effect the other way, or a change in a side signal; the % refers to the signal ratio; further: potency means the concentration at half of the fitted maximal effect; % of control where 0% means no effect
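CRE-bla CHO cells stimulated with EC10 NKH 477 (water-soluble forskolin) and compound titrations, 3 h at 37C; beta-lactamase read with CCF4 after 2 h at room temperature. Activity from 460/530 nm emission ratio, AC50 values for positive or negative modulation.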
HADH2 inhib: blocks human hydroxyacyl-CoA dehydrogenase type II; recombinant HADH2, NADH fluorescence, beta-hydroxybutyryl-CoA; Potency, µM (top dose mostly 57.1 µM), inactives show at the top dose activity change, negative = inhibition, actives largely listed as inhibitors; 3.4% of 73,000 active; further: potency means the concentration at half of the fitted maximal effect; on the % scale 0 is the no-effect control and ±100 the full control effect; nearly all actives have a fitted effect of over 60% in size
Target sequence (Q99714 whole entry, looked up, one chain of several): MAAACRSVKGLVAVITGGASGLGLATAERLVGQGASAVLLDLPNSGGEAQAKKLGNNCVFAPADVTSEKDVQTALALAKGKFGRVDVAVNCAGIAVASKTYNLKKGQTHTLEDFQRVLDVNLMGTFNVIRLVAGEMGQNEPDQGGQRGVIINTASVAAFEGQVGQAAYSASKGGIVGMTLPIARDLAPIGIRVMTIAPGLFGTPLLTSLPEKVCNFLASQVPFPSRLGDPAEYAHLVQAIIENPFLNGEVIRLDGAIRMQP
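NADH fluorescence (ex 360/em 450 nm) read every 30 s for 4 min; activity taken as last-minus-first time point difference. Enzyme 20 nM, NAD+ 1 mM, beta-hydroxybutyryl-CoA 90 uM, pH 9.0 Tris buffer.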
HSD17B inhib: blocks hydroxysteroid 17-beta dehydrogenase activity; recombinant HSD17B10, NADH fluorescence kinetic; Potency, µM (titrated, usually from 57.1 µM), for the others: top-dose activity change, negative = inhibition, usual class: inhibitors; AID 893; 7.6% of 75,000 active; Q99714;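 further: the protocol describes HADH2 (HSD17B10) and not the HSD17B4 of the title; potency means the concentration at half of the fitted maximal effect; on the % scale 0 is the no-effect control and ±100 the full control effect; nearly all actives have a fitted effect of over 70% in size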
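Activity followed as NADH fluorescence increase (ex 360, em 450 nm) every 30 seconds for 4 min, using final 90 uM beta-hydroxybutyryl CoA and 1 mM NAD+. Recombinant His-tagged enzyme, 20 nM, pH 9.0 Tris buffer, 15 min compound preincubation.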
4-MU autofl: 4-MU region autofluorescence; compound autofluorescence, 340/450 nm, 4-MU equivalents; hits give high values; max dye-equivalent concentration, M; 11% of 59,000 active; AID 589; in the data active means max dye-equivalent concentration above about 10 nM; inconclusive means mostly about 1.1 nM to 9.6 nM
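Compounds in 100 mM Tris, pH 8.0, incubated 15 min at room temperature, then fluorescence read at 340 nm excitation/450 nm emission. Signal converted to 4-MU dye-equivalent concentration using an on-plate six-point 4-MU standard curve.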
* = called active by the depositor; [ ] = dose if it differs, or a comment. This is a sample that favours compounds with a hit; in the whole collection about 14% have one here. Unless noted, the call rests on the fitted dose curve; in most records, active means well fitted curve in the direction sought with a large enough effect; inconclusive means small, poorly fitted or top-dose-only effect, or another doubt; inactive means no such curve, though single readings can be large; an effect the other way counts as inactive or inconclusive.

How did CCN1CCN(c2nc3c(c(=O)n(C)c(=O)n3C)n2Cc2cccc3ccccc23)CC1 do in these assays?
AID923: 0.7%; A350 autofl: inactive; CRE Fsk mod: inconclusive; HADH2 inhib: 6.7%; HSD17B inhib: 3.9%; 4-MU autofl: inactive

What do the screens show for `CC(C)OC(=O)CCc1nc2ccccc2[nH]c1=O`?
AID923: -1.0%; A350 autofl: 1.44e-07M*; CRE Fsk mod: -4.6%; HADH2 inhib: -18.2%; HSD17B inhib: 25.1µM*; 4-MU autofl: 1.3e-07M*

How did Cc1ccnc(N(C(=O)c2cccs2)C(=O)c2cccs2)c1 do in these assays?
AID923: 0.2%; A350 autofl: 1.52e-08M*; CRE Fsk mod: -14.8%; HADH2 inhib: -8.5%; HSD17B inhib: -14.0%; 4-MU autofl: 1.37e-08M*

Results for CCCCCCSC1=C(C#N)C(c2ccccc2)CC(=O)N1 (stereo not drawn) ?
A350 autofl: inactive; 4-MU autofl: inactive

What do the screens show for `CCOC(=O)c1oc2ccccc2c1NC(=O)COc1ccc(F)cc1`?
AID923: 0.2%; A350 autofl: 2.21e-08M*; CRE Fsk mod: 13.0%; HADH2 inhib: 1.5%; HSD17B inhib: -25.6%; 4-MU autofl: 2.09e-08M*

How did COc1ccc(-c2nc(N)n[nH]2)cc1OC do in these assays?
AID923: 0.8%; A350 autofl: inactive; CRE Fsk mod: 12.1%; HADH2 inhib: -15.4%; HSD17B inhib: inconclusive; 4-MU autofl: inactive

Results for C=C1CCC2C(C)(CO)C(O)CCC2(C)C1C/C=C1\C(=O)OCC1O (stereo not drawn) ?
AID923: -0.3%; HSD17B inhib: 9.2%

Results for Cc1cc(C)c(S(N)(=O)=O)c(C)c1-n1cnnn1 ?
AID923: -1.4%; A350 autofl: inactive; CRE Fsk mod: 6.0%; HADH2 inhib: -5.3%; HSD17B inhib: 1.3%; 4-MU autofl: inactive

Results for OC[C@@H]1O[C@H](n2cnc3c(/C=C(\O)c4ccccc4)ncnc32)[C@H](O)[C@@H]1O ?
AID923: -0.9%[11.5 µM]; A350 autofl: inconclusive; CRE Fsk mod: 11.2%[7.6 µM]; HADH2 inhib: 15.1%[11.4 µM]; HSD17B inhib: 8.6%[11.4 µM]; 4-MU autofl: inconclusive

How did O=C(Nc1ccc(N2CCN(C(=O)c3ccco3)CC2)c(Cl)c1)c1cc2ccccc2o1 do in these assays?
AID923: 6.3%; A350 autofl: 1.65e-08M*; CRE Fsk mod: inconclusive; HADH2 inhib: inconclusive; HSD17B inhib: inconclusive; 4-MU autofl: 1.62e-08M*

What do the screens show for `Cc1c(NC(=O)c2cc(-n3cnnc3)ccc2Cl)cccc1-c1nc2ccccc2o1`?
AID923: -0.6%; A350 autofl: inactive; CRE Fsk mod: inconclusive; HADH2 inhib: 17.6%; HSD17B inhib: -12.9%; 4-MU autofl: inactive

What do the screens show for `OC[C@@H]1NC[C@@H](O)[C@@H](O)[C@H]1O`?
AID923: -1.1%; A350 autofl: inactive; CRE Fsk mod: -0.1%; HADH2 inhib: 7.3%; HSD17B inhib: 6.2%; 4-MU autofl: inactive

Results for CC1=C(C(N)=O)C(c2cccc(O)c2)n2nc(CCCO)nc2N1 (stereo not drawn) ?
AID923: -0.8%; CRE Fsk mod: -1.2%; HADH2 inhib: -7.5%; HSD17B inhib: 0.8%

What do the screens show for `Cc1nc(NC(=O)CSc2nnnn2Cc2ccccc2)sc1C`?
AID923: -2.9%; A350 autofl: inactive; CRE Fsk mod: inconclusive; HADH2 inhib: -3.2%; HSD17B inhib: -1.5%; 4-MU autofl: inactive

Results for COc1ccc(S(=O)(=O)N(C)CC(=O)NCc2cccnc2)cc1 ?
AID923: 0.6%; A350 autofl: inactive; CRE Fsk mod: 3.6%; HADH2 inhib: 5.2%; HSD17B inhib: -7.2%; 4-MU autofl: inactive

What do the screens show for `Cc1ccc(-c2cc(C(=O)Nc3cc(C)on3)c3ccccc3n2)c(C)c1`?
AID923: -0.1%; CRE Fsk mod: -1.9%; HADH2 inhib: -2.4%; HSD17B inhib: 25.1µM*

What do the screens show for `COc1ccccc1C(=O)Nc1ccc(S(=O)(=O)N2CCCC2)cc1`?
AID923: -2.7%; A350 autofl: inactive; CRE Fsk mod: inconclusive; HADH2 inhib: 13.1%; HSD17B inhib: 7.3%; 4-MU autofl: inactive

Results for CCN(CC)CCCC1(CN)OCCc2ccccc21 (stereo not drawn) ?
A350 autofl: 3.45e-08M*; 4-MU autofl: 2.8e-08M*

How did O=C(COc1ccccc1)Nc1ccc(-c2nnc(-c3ccco3)o2)cc1 do in these assays?
A350 autofl: inactive; 4-MU autofl: inactive

How did COc1ccc(C(=O)N2CCC3(CC2)CN(c2ncccn2)C3)cc1 do in these assays?
AID923: 4.1%; A350 autofl: inactive; CRE Fsk mod: -4.1%; HADH2 inhib: inconclusive; HSD17B inhib: 31.6µM*; 4-MU autofl: inactive

How did COc1ccc2c(c1)C(=O)N(c1ccccc1OC)C(=O)C2(C)C do in these assays?
AID923: 0.4%; A350 autofl: inconclusive; CRE Fsk mod: 3.16µM*; HADH2 inhib: -1.5%; HSD17B inhib: 7.5%; 4-MU autofl: inactive

What do the screens show for `CCN1CCN(Cc2nc3c(c(=O)n(C)c(=O)n3C)n2Cc2cccc3ccccc23)CC1`?
AID923: 0.7%; A350 autofl: 1.07e-08M*; CRE Fsk mod: 1.3%; HADH2 inhib: -9.3%; HSD17B inhib: -10.5%; 4-MU autofl: inconclusive

How did O=C(c1ccc(=O)n(Cc2ccccc2)n1)N1CCN(C/C=C/c2ccccc2)CC1 do in these assays?
AID923: 8.0%; A350 autofl: 3.65e-08M*; CRE Fsk mod: inconclusive; HADH2 inhib: 1.0%; HSD17B inhib: inconclusive; 4-MU autofl: 3.89e-08M*

Results for N#C/C(=C\c1ccc(O)c(O)c1)C(=O)c1ccc(O)c(O)c1 ?
AID923: -4.3%; A350 autofl: inconclusive; CRE Fsk mod: -4.2%; HADH2 inhib: 1.58µM*; HSD17B inhib: -16.8%; 4-MU autofl: inconclusive

What do the screens show for `CC1CCCC(C)N1CCNC(=O)Cn1nc(-c2ccccc2)ccc1=O` (stereo not drawn)?
AID923: 0.7%; A350 autofl: inactive; CRE Fsk mod: -0.4%; HADH2 inhib: 7.9%; HSD17B inhib: 9.3%; 4-MU autofl: inactive

What do the screens show for `Cc1cc2c(c(N)n1)c(=O)oc1ccccc12`?
AID923: -1.4%; A350 autofl: 5.26e-07M*; CRE Fsk mod: 2.51µM*; HADH2 inhib: -15.9%; HSD17B inhib: 7.94µM*; 4-MU autofl: 3.97e-07M*

Results for CCn1c(SCC(=O)N2CCCc3ccccc32)nc2ccccc2c1=O ?
AID923: -0.4%; A350 autofl: inactive; CRE Fsk mod: inconclusive; HADH2 inhib: 19.5%; HSD17B inhib: 3.5%; 4-MU autofl: inactive
